# The list is not random: actives were taken first. Their share in the collection is about 4.1%.
# Casp6 inh: caspase-6 (human) enzyme inhibition. P55212. purified caspase-6, Z-VEID-R110 cleavage fluorescence. inhibition, % at 12.5 µM. 350,000 compounds, 0.53% hits. AID 686996;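 active means mean inhibition across replicates at least about 35%, with every replicate also reaching that limit, limit read from the data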;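 further: 0% = median of neutral control wells and 100% = no fluorescence left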
# Target sequence (P55212 24-179 limits assumed): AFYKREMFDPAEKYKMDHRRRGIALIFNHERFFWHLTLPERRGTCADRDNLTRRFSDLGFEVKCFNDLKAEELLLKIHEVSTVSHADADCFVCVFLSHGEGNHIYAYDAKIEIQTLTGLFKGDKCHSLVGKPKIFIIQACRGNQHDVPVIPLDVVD
# Target sequence (P55212 194-293 limits assumed): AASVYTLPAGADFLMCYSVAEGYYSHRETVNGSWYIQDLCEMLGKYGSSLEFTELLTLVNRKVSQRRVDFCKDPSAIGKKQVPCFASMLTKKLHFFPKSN
# PglD DTNB: inhibitors of Campylobacter jejuni PglD acetyltransferase | purified PglD enzyme, DTNB colorimetric CoA detection | inhibition, % at 12.5 µM | 360,000 compounds, 0.098% hits | AID 602405; in the data active means inhibition above about 16%, passing the limit was not always enough
# ALR inh: human ALR oxidase inhibition via reduced H2O2 | P55789 | purified ALR, DTT oxidation, H2O2 HRP-luminol luminescence | inhibition, % (concentration not given with the values) | 290,000 compounds, 3.8% hits | AID 485317;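 active means mean replicate inhibition above about 79%, with every replicate also reaching it, limit read from the data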
# Target sequence (P55789 whole entry, looked up): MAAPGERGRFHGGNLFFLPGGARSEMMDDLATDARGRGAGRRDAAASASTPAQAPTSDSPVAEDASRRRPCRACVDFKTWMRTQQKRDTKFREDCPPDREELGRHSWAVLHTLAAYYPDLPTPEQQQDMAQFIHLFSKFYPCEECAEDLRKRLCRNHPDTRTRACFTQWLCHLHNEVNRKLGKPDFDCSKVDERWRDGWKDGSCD
# Env fusion inh: HIV envelope-mediated fusion inhibition | HeLa-JRFL Env/CEM21 cell fusion, luciferase | inhibition, % at 12.3 µM | 360,000 compounds, 1.1% hits | AID 651610;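 active means mean replicate inhibition score of at least 50 and every replicate individually at or above 50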;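 further: 0% = plate neutral controls and 100% = maraviroc near 300 nM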
# NSD2 inh: blocks human histone methyltransferase NSD2; inhibition, % at 12.5 µM; 310,000 compounds, 0.54% hits; AID 743445; O96028; NSD2 peptide methylation, AlphaScreen, 120 min; in the data active means inhibition above about 50%
# F508del corr: CFTR F508del correction in bronchial cells; CFBE cells, YFP halide quenching; stimulated with forskolin plus potentiator P3; % fluorescence drop versus neutral controls; activity (quench increase), % at 7.58 µM; 350,000 compounds, 0.36% hits; AID 720511;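 active means mean added fluorescence quench of at least 8% versus neutral control, with both replicates also reaching 8%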;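 further: cells transiently co-express mutant CFTR-F508del with the halide-sensitive YFP; corrector assay measuring rescue of mutant channel to the surface after 24 h compound exposure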
# An asterisk follows results filed as active; / = not tested or not shown; [ ] = dose if it differs, or a comment.
SMILES,Casp6 inh,PglD DTNB,ALR inh,Env fusion inh,NSD2 inh,F508del corr
CCC(C)(C)n1nnnc1C(c1ccc2ncccc2c1)N1CCCCCC1 (stereo unspecified),/,-5.1,-29.4,29.4*,-0.4,/
C[C@@H]1CCCCO[C@H](CN(C)Cc2ccc(Cl)c(Cl)c2)[C@H](C)CN([C@@H](C)CO)C(=O)c2cc(NS(=O)(=O)c3ccc(F)cc3)ccc2O1,0.2,/,/,/,/,-6.9
C[C@@H]1CN([C@H](C)CO)C(=O)CCCn2cc(nn2)CO[C@H]1CN(C)Cc1ccc(C(=O)O)cc1,1.6,/,/,/,/,0.7
CCOC(=O)c1sc(=S)n(C)c1N,/,4.2,98.9*,/,0.8,/
Cn1c2ccccc2c2cc(/C=N/NC(=O)c3cc(O)ccc3O)ccc21,48.2*,0.4,-4.1,-383.5,-1.0,-2.1
CC(=O)N(C)C[C@H]1Oc2ncc(C#CC(C)(C)O)cc2C(=O)N([C@@H](C)CO)C[C@H]1C,4.5,0.5,/,-23.8[16.7 µM],/,2.6
O=C(N/N=C/c1cccc(O)c1)c1ccccc1O,48.7*,/,41.7,1.1,-0.8,0.4
COc1ccccc1NC(=O)N1C[C@@H]2N[C@H](C1)C2c1ccc(-c2ccc(C#N)cc2)cc1 (stereo partly specified),1.0,/,/,/,/,1.2
COc1ccc([C@H]2/C=C\CN(C(=O)C3CC3)[C@@H](C)C(=O)N2Cc2ccc(F)cc2)cc1,-0.4,0.2,-1.9,69.7*,/,1.0
Cc1cc(NC(=O)CSc2nc3c(c(=O)n2-c2ccccc2)SC(C)C3)no1 (stereo unspecified),-0.1,-1.6,8.4,6.8,/,0.6
CCCCN(C(=O)Cc1ccc(S(=O)(=O)N2CCOCC2)s1)c1c(N)n(CC(C)C)c(=O)[nH]c1=O,4.2,/,/,-35.1,2.3,1.2
COc1ccc(N2C(=O)Cc3ccccc3C2=O)cc1,42.8*,-5.7,9.1,12.0,3.0,-0.6
COC(=O)[C@]1(C)N[C@H](CN(C)C(=O)Nc2ccc(Cl)cc2)[C@@H]2C(=O)N(Cc3ccccc3)C(=O)[C@@H]21,2.7,-1.2,-3.4,79.3*,/,2.4
O=C(Cn1ncc(Cl)c(Cl)c1=O)NC(=O)NC1CCCCC1,22.2,/,9.6,61.4*,3.0,-11.5
C=CCOC(=O)C1=C(C)NC(SCC(=O)Nc2nccs2)=C(C#N)C1c1cccs1 (stereo unspecified),/,/,-2.3,/,-0.6,/
CN1[C@H](C(=O)NCC2CC2)[C@@H](CO)[C@@H]2Cn3c(ccc(-c4ccc(F)cc4)c3=O)[C@@H]21,0.7,1.0,/,/,/,-2.0
Cc1cccc(Nc2nc(-c3ccccn3)cs2)n1,/,-3.6,88.8*,-80.0,27.8,/
CC1CCc2sc(C(=O)NC3CCCCC3)cc2C1 (stereo unspecified),-0.1,2.0,-3.3,-72.0,-1.2,-0.9
CC1(Cc2ccccc2OC(F)(F)F)C(=O)Nc2cc(-c3ccccc3Cl)ccc21 (stereo unspecified),-1.1,1.8,/,55.6*,0.6,0.1
CCOC(=O)C1CCCc2c1[nH]c1ccc(Cl)cc21 (stereo unspecified),1.3,/,14.7,9.2,-1.6,0.9
Cc1ccccc1-c1csc(N)n1,-1.4,3.6,/,-14.9,0.7,-0.8
CCCCCOc1ccc(C2C(C(=O)c3ccc(C)o3)=C(O)C(=O)N2c2cc(C)on2)cc1 (stereo unspecified),38.9*,-2.8,98.1*,5.2,1.1,1.7
CCCCCCCCN1C(=O)[C@H](CC(=O)NCCCCc2ccccc2)C[C@@]2(C(=O)OCC)CCCC=C12,-1.6,/,/,68.6*,/,-2.2
COc1ccc(-n2nnnc2C(c2ccccc2)N2CCN(C/C=C/c3ccccc3)CC2)cc1 (stereo unspecified),1.7,4.2,/,-15.0,/,10.4*
O=S(=O)(N[C@@H]1CC[C@@H](CCn2cc(C3(O)CCCC3)nn2)O[C@@H]1CO)c1ccc(F)cc1,1.7,-0.7,/,-7.2[16.7 µM],/,1.3
C[C@@H]1CN([C@@H](C)CO)C(=O)Cc2cc(NC(=O)Nc3ccc4c(c3)OCO4)ccc2O[C@H]1CN(C)S(=O)(=O)c1cccs1,/,0.0,/,22.3[16.7 µM],/,-1.3
Cc1ccn2cc(-c3cccc([N+](=O)[O-])c3)nc2c1,2.6,1.7,90.6*,-109.7,/,0.2
CO[C@@H]1CN(C)C(=O)c2cc(NS(=O)(=O)c3ccc(C)cc3)ccc2OC[C@@H](C)NC[C@@H]1C,-0.6,-0.8,/,22.5[16.7 µM],/,-0.8
C[C@@H]1CN([C@@H](C)CO)C(=O)c2cc(C#CCc3ccccc3)cnc2O[C@@H]1CN(C)CC1CC1,0.5,/,/,/,/,1.1
COCC(=O)N1[C@H](C#N)[C@@H](c2ccccc2-c2ccccc2F)[C@H]1CO,-1.7,/,/,/,/,-2.0

# From PubChem BioAssay
